Where a name gives a salt, the structure may show the parent alone. ± gives the standard deviation of the averaged measurements.
Experiments:
[1] = test system: Saccharomyces cerevisiae BY4741 SeMeCo community; test: z-score of prototroph abundance vs DMSO median; higher = larger share of this subpopulation than in DMSO controls; settings: 10 µM; 24 h; SM minimal medium; subpopulation (auxotrophy): Prototroph
Method in brief: (§1)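 Automated confocal microscopy of paraformaldehyde-fixed cells was used to follow a Saccharomyces cerevisiae BY4741 community carrying four plasmids, each restoring one auxotrophy and encoding a distinct fluorescent protein. The community was pre-grown overnight to OD600 1.0, diluted to 0.3, and added at 70 µl to 384-well plates acoustically predosed with library drugs (10 µM final) for 24 h of growth in minimal SM medium. Single-auxotroph fluorescent strains set thresholds and autofluorescence correction, and each subpopulation's abundance was scored as a z-score against the vehicle-well median.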

[2] = test system: Saccharomyces cerevisiae BY4741 SeMeCo community; test: z-score of subpopulation abundance vs DMSO median, subpopulation auxotrophic for L; higher = larger share of this subpopulation than in DMSO controls; settings: 10 µM; 24 h; SM minimal medium; subpopulation (auxotrophy): L
Method in brief: as §1

[3] = test system: Saccharomyces cerevisiae BY4741 SeMeCo community; test: z-score of subpopulation abundance vs DMSO median, subpopulation auxotrophic for U; higher = larger share of this subpopulation than in DMSO controls; settings: 10 µM; 24 h; SM minimal medium; subpopulation (auxotrophy): U
Method in brief: as §1

[4] = test system: Saccharomyces cerevisiae BY4741 SeMeCo community; test: z-score of subpopulation abundance vs DMSO median, subpopulation auxotrophic for H; higher = larger share of this subpopulation than in DMSO controls; settings: 10 µM; 24 h; SM minimal medium; subpopulation (auxotrophy): H
Method in brief: as §1

[5] = test system: Saccharomyces cerevisiae BY4741 SeMeCo community; test: z-score of subpopulation abundance vs DMSO median, subpopulation auxotrophic for LU; higher = larger share of this subpopulation than in DMSO controls; settings: 10 µM; 24 h; SM minimal medium; subpopulation (auxotrophy): LU
Method in brief: as §1

[6] = test system: Saccharomyces cerevisiae BY4741 SeMeCo community; test: z-score of subpopulation abundance vs DMSO median, subpopulation auxotrophic for HM; higher = larger share of this subpopulation than in DMSO controls; settings: 10 µM; 24 h; SM minimal medium; subpopulation (auxotrophy): HM
Method in brief: as §1

[7] = test system: Saccharomyces cerevisiae BY4741 SeMeCo community; test: z-score of subpopulation abundance vs DMSO median, subpopulation auxotrophic for HU; higher = larger share of this subpopulation than in DMSO controls; settings: 10 µM; 24 h; SM minimal medium; subpopulation (auxotrophy): HU
Method in brief: as §1

[8] = test system: Saccharomyces cerevisiae BY4741 SeMeCo community; test: z-score of subpopulation abundance vs DMSO median, subpopulation auxotrophic for UM; higher = larger share of this subpopulation than in DMSO controls; settings: 10 µM; 24 h; SM minimal medium; subpopulation (auxotrophy): UM
Method in brief: as §1

[9] = test system: Saccharomyces cerevisiae BY4741 SeMeCo community; test: z-score of subpopulation abundance vs DMSO median, subpopulation auxotrophic for HL; higher = larger share of this subpopulation than in DMSO controls; settings: 10 µM; 24 h; SM minimal medium; subpopulation (auxotrophy): HL
Method in brief: as §1

[10] = test system: Saccharomyces cerevisiae BY4741 SeMeCo community; test: z-score of subpopulation abundance vs DMSO median, subpopulation auxotrophic for HLU; higher = larger share of this subpopulation than in DMSO controls; settings: 10 µM; 24 h; SM minimal medium; subpopulation (auxotrophy): HLU
Method in brief: as §1

[11] = test system: Saccharomyces cerevisiae BY4741 SeMeCo community; test: z-score of subpopulation abundance vs DMSO median, subpopulation auxotrophic for HLM; higher = larger share of this subpopulation than in DMSO controls; settings: 10 µM; 24 h; SM minimal medium; subpopulation (auxotrophy): HLM
Method in brief: as §1

[12] = test system: Saccharomyces cerevisiae BY4741 SeMeCo community; test: z-score of subpopulation abundance vs DMSO median, subpopulation auxotrophic for HUM; higher = larger share of this subpopulation than in DMSO controls; settings: 10 µM; 24 h; SM minimal medium; subpopulation (auxotrophy): HUM
Method in brief: as §1

[13] = test system: Saccharomyces cerevisiae BY4741 SeMeCo community; test: mean cell size (pixel area) (pixels); higher = larger cells; settings: 10 µM; 24 h; SM minimal medium
Method in brief: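 Mean cell pixel area per well was determined by automated confocal microscopy with Harmony analysis of paraformaldehyde-fixed cells. The cells, a Saccharomyces cerevisiae BY4741 community of four plasmids that each complement one auxotrophy and carry a fluorescent marker, were incubated for 24 h with drug at a final 10 µM in SM medium in 384-well plates. Numbers are averaged over 3 replicates. Same SeMeCo high-content imaging drug screen: Selleck FDA-approved drugs at 10 µM, 24 h in SM medium, 384-well plates, 3 replicates.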

[14] = test system: Saccharomyces cerevisiae BY4741 SeMeCo community; test: z-score of subpopulation abundance vs DMSO median, subpopulation auxotrophic for LM; higher = larger share of this subpopulation than in DMSO controls; settings: 10 µM; 24 h; SM minimal medium; subpopulation (auxotrophy): LM
Method in brief: as §1

[15] = test system: Saccharomyces cerevisiae BY4741 SeMeCo community; test: z-score of subpopulation abundance vs DMSO median, subpopulation auxotrophic for LUM; higher = larger share of this subpopulation than in DMSO controls; settings: 10 µM; 24 h; SM minimal medium; subpopulation (auxotrophy): LUM
Method in brief: as §1

[16] = test system: Saccharomyces cerevisiae BY4741 SeMeCo community; test: z-score of subpopulation abundance vs DMSO median, subpopulation auxotrophic for HLUM; higher = larger share of this subpopulation than in DMSO controls; settings: 10 µM; 24 h; SM minimal medium; subpopulation (auxotrophy): HLUM
Method in brief: as §1

[17] = test system: Saccharomyces cerevisiae BY4741 SeMeCo community; test: z-score of subpopulation abundance vs DMSO median, subpopulation auxotrophic for M; higher = larger share of this subpopulation than in DMSO controls; settings: 10 µM; 24 h; SM minimal medium; subpopulation (auxotrophy): M
Method in brief: as §1

Structure (SMILES)	z-score of prototroph abundance [1]	z-score of subpopulation abundance [2]	z-score of subpopulation abundance [3]	z-score of subpopulation abundance [4]	z-score of subpopulation abundance [5]	z-score of subpopulation abundance [6]	z-score of subpopulation abundance [7]	z-score of subpopulation abundance [8]	z-score of subpopulation abundance [9]	z-score of subpopulation abundance [10]	z-score of subpopulation abundance [11]	z-score of subpopulation abundance [12]	mean cell size [13]	z-score of subpopulation abundance [14]	z-score of subpopulation abundance [15]	z-score of subpopulation abundance [16]	z-score of subpopulation abundance [17]
CC(=O)NS(=O)(=O)c1ccc(N)cc1 [Sulfacetamide Sodium]	-0.69	-0.02	0.86	0.92	0.61	0.1	-0.34	0.35	0.22	-0.24	-0.1	0.62					
O=c1n(CCCN2CCN(c3cccc(Cl)c3)CC2)nc2ccccn12 [Trazodone HCl]	-0.06	-1.59	-0.6	-0.86			0.33	0.22	-0.82	-0.83	0.04	0.45	12.6 ± 0.15	-0.41	-0.51	-0.57	
CC(C)c1nc(N(C)S(C)(=O)=O)nc(-c2ccc(F)cc2)c1/C=C/[C@@H](O)C[C@@H](O)CC(=O)O [Rosuvastatin Calcium]	-1.23	0.29	0.59	0.06		3.45	2.1	2.31	0.38	1.41	3.96	2.14	11.6 ± 0.2	-1.44		0.9	
Clc1ccc(C(Cn2ccnc2)OCc2csc3c(Cl)cccc23)c(Cl)c1 (centres undefined) [Sertaconazole nitrate]	-8.82	1.38	0.4	36.6	1.93		14.5	-2.33	16.1	11.1	28.5	3.4			2.6	28.5	
CC(C[N+](C)(C)C)OC(N)=O (centres undefined) [Bethanechol chloride]	-0.22	0.42	0.7	0.23	0.8		0.89	-0.21	-0.24	1.45	0.1		12.5 ± 0.12	-0.56	-0.42	-0.3	
O=c1[nH]cnc2c1ncn2[C@@H]1O[C@H](CO)[C@@H](O)[C@H]1O [Isoprinosine]	0.72	-0.33	-0.71	0.09	-1.21	-0.53	-0.35	-0.74	-0.64	-0.46			12 ± 0.19	0	-0.5	-0.65	
CCNC(=O)[C@@H]1CCCN1C(=O)[C@H](CCCNC(=N)N)NC(=O)[C@H](CC(C)C)NC(=O)[C@@H](CC(C)C)NC(=O)[C@H](Cc1ccc(O)cc1)NC(=O)[C@H](CO)NC(=O)[C@H](Cc1c[nH]c2ccccc12)NC(=O)[C@H](Cc1c[nH]cn1)NC(=O)[C@@H]1CCC(=O)N1 [Leuprolide Acetate]	-0.62	0.44	0.31		-0.03	0.95	1.03	0.23	0.14		0.28		12.5 ± 0.15	0.63		0.75	0.38

From the supplement of paper PMC8975748
